Where a name gives a salt, the structure may show the parent alone.
The molecules below were run on Saccharomyces cerevisiae BY4741 SeMeCo community (assay: z-score of subpopulation abundance vs DMSO median, subpopulation auxotrophic for U; higher = larger share of this subpopulation than in DMSO controls). Conditions: 10 µM; 24 h; SM minimal medium; subpopulation (auxotrophy): U.
Description: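 Fluorescent four-plasmid SeMeCo (self-establishing metabolically cooperating S. cerevisiae BY4741 community; plasmids pH-mRuby2, pL-mWasabi, pU-eCFP, pM-TagRFP657) was grown 24 h in minimal SM medium with each Selleck FDA-approved drug at 10 µM in 384-well plates. Cells were fixed and imaged by high-content confocal microscopy. For each auxotrophic subpopulation (and the prototroph), a z-score gives the deviation from the DMSO vehicle-control population median.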

Compound | z-score of subpopulation abundance
CC(C)=CCOc1c2occc2cc2ccc(=O)oc12 [Imperatorin] | 0.23
COc1cc2c(cc1OC)C1CC(=O)C(CC(C)C)CN1CC2 (stereo not given) [Tetrabenazine (Xenazine)] | -1.18
CCN(C)C(=O)Oc1cccc([C@H](C)N(C)C)c1 [Rivastigmine] | -0.07
CC[C@@H](C(N)=O)N1CCCC1=O [Levetiracetam] | 0
Cn1cc(C2=C(c3cn(C4CCN(Cc5ccccn5)CC4)c4ccccc34)C(=O)NC2=O)c2ccccc21 | 1.48
CC(=O)OCC1=C(C(=O)O)N2C(=O)C(N)C2SC1 (stereo not given) [7-Aminocephalosporanic acid] | 0.52
COc1ccc2c(c1)[C@]13CCCC[C@@H]1[C@H](C2)N(C)CC3 [Dextromethorphan hydrobromide hydrate] | 0.26
CN[C@@H]1[C@@H](O)[C@@H](O[C@@H]2[C@@H](O)[C@H](O[C@H]3O[C@H](CN)CC[C@H]3N)[C@@H](N)C[C@H]2N)OC[C@]1(C)O.CN[C@@H]1[C@@H](O)[C@@H](O[C@@H]2[C@@H](O)[C@H](O[C@H]3O[C@H]([C@@H](C)N)CC[C@H]3N)[C@@H](N)C[C@H]2N)OC[C@]1(C)O.CN[C@@H]1[C@@H](O)[C@@H](O[C@@H]2[C@@H](O)[C@H](O[C@H]3O[C@H]([C@@H](C)NC)CC[C@H]3N)[C@@H](N)C[C@H]2N)OC[C@]1(C)O [Gentamicin Sulfate] | 0.09
CC(=O)O[C@H]1C[C@@H]2CC[C@@H]3[C@H](CC[C@@]4(C)[C@H]3C[C@H]([N+]3(C)CCCCC3)[C@@H]4OC(C)=O)[C@@]2(C)C[C@@H]1[N+]1(C)CCCCC1 [Pancuronium dibromide] | 0.25
COc1ccc(C(CN(C)C)C2(O)CCCCC2)cc1 (stereo not given) [Venlafaxine] | 0.93
Oc1cccc2cccnc12 [8-Hydroxyquinoline] | -0.25
C[N+](C)(C)CCCCCCCCCC[N+](C)(C)C [Decamethonium Bromide] | 0.01
N[C@@H]1C[C@H]1c1ccccc1 [Tranylcypromine (2-PCPA) HCl] | -0.01
Nc1nc(N)nc(NC2CC2)n1 [Cyromazine] | 0.89
CCN(CC)CCOC(=O)C(O)(c1ccccc1)c1ccccc1 [Benactyzine hydrochloride] | 1.08
C[N+]1(C)[C@@H]2C[C@@H](OC(=O)[C@H](CO)c3ccccc3)C[C@H]1[C@@H]1O[C@@H]12 [Methscopolamine] | 0.61
CN(C)[C@@H]1C(=O)C(C(N)=O)=C(O)[C@@]2(O)C(=O)C3=C(O)c4c(O)cccc4[C@@](C)(O)[C@H]3C[C@@H]12 [Tetracycline HCl] | 0.13
NCC(O)c1ccc(O)cc1 (racemic) [(+,-)-Octopamine HCl] | 0.08
CCCCCCCCCCCCCCCC[n+]1ccccc1 [Cetylpyridinium Chloride] | 1.27
Cc1cc(C(C#N)c2ccc(Cl)cc2)c(Cl)cc1NC(=O)c1cc(I)cc(I)c1O (stereo not given) [Closantel] | -0.26

Compound | z-score of subpopulation abundance
Cc1cc(O)ccc1Cl [Chlorocresol] | -0.59
C=C[C@H]1CN2CC[C@H]1C[C@H]2[C@H](O)c1ccnc2ccccc12 [Cinchonidine] | 0.59
O=C(O[C@H]1C[C@H]2CC[C@@H](C1)[N+]21CCCC1)C(O)(c1ccccc1)c1ccccc1 [Trospium chloride] | -0.17
N#Cc1nn(-c2c(Cl)cc(C(F)(F)F)cc2Cl)c(N)c1[S+]([O-])C(F)(F)F (stereo not given) [Fipronil] | -0.36
CCC1=C[C@H]2CN3CCc4c([nH]c5ccccc45)[C@](C(=O)OC)(C2)[C@H]13 [Catharanthine] | 0.69
C[C@@H]1CC[C@H]2[C@@H](C)C(=O)O[C@@H]3O[C@@]4(C)CC[C@@H]1[C@]32OO4 [Artemisinin] | 0.61
CN1C(=O)COc2c(C(=O)NC3CN4CCC3CC4)cc(Cl)cc21 (stereo not given) [Azasetron HCl] | 0.36
O=c1[nH]c2ccccc2n1CCCN1CCC(n2c(=O)[nH]c3cc(Cl)ccc32)CC1 [Domperidone] | 0.4
C=CC[C@]1(O)CC[C@H]2[C@@H]3CCC4=CC(=O)CCC4=C3C=C[C@@]21C [Altrenogest] | -1.52
CN(C)[C@@H]1C(=O)C(C(N)=O)=C(O)[C@@]2(O)C(=O)C3=C(O)c4c(O)ccc(Cl)c4[C@@](C)(O)[C@H]3C[C@@H]12 [Chlortetracycline HCl] | 0.25
CC[C@H]1[C@@H]2C[C@H]3[C@@H]4N(C)c5ccccc5[C@]45C[C@@H]([C@@H]2[C@H]5O)N3[C@@H]1O [Ajmaline] | 0.29
CC(NC(C)(C)C)C(=O)c1cccc(Cl)c1 (stereo not given) [Amfebutamone (Bupropion) HCl] | 0.11
O=[N+]([O-])C(Br)(CO)CO [Bronopol] | 1.02
CN(C)[C@@H]1C(=O)C(C(N)=O)=C(O)[C@@]2(O)C(=O)C3=C(O)c4c(O)cccc4[C@@](C)(O)[C@H]3[C@H](O)[C@@H]12 [Oxytetracycline Dihydrate] | 0.11
COc1ccc(C=O)cc1 [p-Anisaldehyde] | -0.66
CCN(C)C(=O)Oc1cccc([C@H](C)N(C)C)c1 [Rivastigmine Tartrate] | -0.19
C[N+]12CCC(CC1)C(OC(=O)C(O)(c1ccccc1)c1ccccc1)C2 (stereo not given) [Clidinium Bromide] | 0.71
CC(C)(O)C(Cl)(Cl)Cl [Chlorobutanol] | 0.13
C=C(C)[C@H]1Cc2c(ccc3c2O[C@@H]2COc4cc(OC)c(OC)cc4[C@@H]2C3=O)O1 [Rotenone (Barbasco)] | -0.02
CN[C@@H]1[C@@H](O)[C@@H](O[C@@H]2[C@@H](O)[C@H](O[C@H]3O[C@H]([C@@H](C)O)[C@@H](O)[C@H](O)[C@H]3N)[C@@H](N)C[C@H]2N)OC[C@]1(C)O [Geneticin (G418 Sulfate)] | -0.18
